# Bioassay records: PubChem BioAssay, National Center for Advancing Translational Sciences (NCATS)
# SMN2 splice enh = qHTS Assay for Enhancers of SMN2 Splice Variant Expression; 2.8% of 210,000 active; HEK293 SMN2-luciferase splicing reporter, luminescence, 30-36 h; Potency, µM (doses to about 46.1 µM), usual class: activators; also: nearly all actives have a fitted effect of over 55% in size
#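 HEK293 cells carry an SMN2 minigene-luciferase reporter in which exon 7 inclusion puts luciferase in frame. Cells were seeded at 2000 cells/well, attached for 10-12 hours, then exposed to compounds for 30-36 hours at 37C before ONE-Glo luminescence.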
# Rab9 prom act = qHTS Assay for Rab9 Promoter Activators; AID 485297, 2010; 2.8% of 320,000 active; Huh7 Rab9 promoter-luciferase reporter, luminescence, 24 h; Potency, µM (doses to about 9.22 µM), most hits filed as activators; also: nearly all actives have a fitted effect of over 60% in size
#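 Using Huh7 cells stably transfected with Rab9 promoter–luciferase, compounds were incubated 24 h at 37 °C, 5% CO2; luciferase luminescence was read 10 min after reagent addition.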
# NPC1 promoter act = qHTS Assay for NPC1 Promoter Activators; Potency, µM (top dose mostly 9.22 µM), actives largely listed as activators; Huh7 NPC1 promoter luciferase reporter, 24 h; AID 485313, 2010; 2.4% of 320,000 active; also: nearly all actives have a fitted effect of over 60% in size
#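 Luciferase expression driven by the NPC1 promoter was measured in stably transfected Huh7 cells after a 24 h compound incubation, using a luciferase reagent and a luminescence read.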
# FLuc modulator = qHTS profiling assay for firefly luciferase inhibitor/activator using purifed enzyme and Km concentrations of substrates (counterscreen for miR-21 project); Potency, µM (top dose mostly 57.5 µM), most hits filed as inhibitors; Luciferin 4-monooxygenase (Photinus pyralis), P08659; purified FLuc, Km substrates, luminescence inhibition; 6.9% of 360,000 active; also: nearly all actives have a fitted effect of over 55% in size
# Target sequence (P08659 whole entry, looked up): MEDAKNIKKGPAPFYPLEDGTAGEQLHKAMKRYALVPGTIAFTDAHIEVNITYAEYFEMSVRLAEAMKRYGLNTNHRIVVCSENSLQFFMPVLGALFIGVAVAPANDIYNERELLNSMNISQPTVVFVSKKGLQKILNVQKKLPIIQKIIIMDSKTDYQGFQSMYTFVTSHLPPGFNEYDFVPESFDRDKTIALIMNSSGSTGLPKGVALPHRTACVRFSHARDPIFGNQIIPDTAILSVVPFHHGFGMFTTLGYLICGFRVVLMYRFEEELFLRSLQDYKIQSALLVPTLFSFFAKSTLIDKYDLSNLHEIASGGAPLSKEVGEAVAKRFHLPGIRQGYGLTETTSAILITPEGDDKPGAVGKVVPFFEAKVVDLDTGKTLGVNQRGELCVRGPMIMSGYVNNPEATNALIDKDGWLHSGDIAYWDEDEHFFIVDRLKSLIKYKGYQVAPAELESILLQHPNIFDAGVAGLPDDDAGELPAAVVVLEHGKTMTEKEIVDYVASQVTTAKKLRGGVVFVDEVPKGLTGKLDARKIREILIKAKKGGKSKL
#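 Purified P. pyralis luciferase (10nM final) with 10uM D-luciferin and 10uM ATP (Km levels) in 50mM Tris acetate pH 7.5, 10mM Mg acetate, 0.01% Tween-20, 0.05% BSA; qHTS 6-point titration, ~60 µM downward; luminescence read.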
# ELG1 genotox = qHTS screen for small molecules that induce genotoxicity in human embryonic kidney (HEK293T) cells expressing luciferase-tagged ELG1; Potency, µM (highest dose often 46 µM), actives largely listed as activators; HEK293T ELG1-luciferase reporter, luminescence, 16 h; 1.3% of 330,000 active; AID 504466, 2011; also: nearly all actives have a fitted effect of over 60% in size
#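 ELG1-luciferase HEK293T cells, 2,000/well; compound pinned in; 16 hr, 37 °C, 5% CO2; ONE-Glo, 30 min RT; luminescence on CCD imager.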
# A number is an active result; 0 = inactive; ? = inconclusive; - = not tested or not shown. In the library only some 7.4% were active in any assay of this set; here they are far more common. Calls follow the shape of the dose curve; as a rule, active = well fitted curve in the direction sought with a large enough effect; inconclusive = small, poorly fitted or top-dose-only effect, or another doubt; inactive = no such curve, though single readings can be large; an effect the other way counts as inactive or inconclusive.
SMILES,SMN2 splice enh,Rab9 prom act,NPC1 promoter act,FLuc modulator,ELG1 genotox
Cc1ccc2[nH]c3ccccc3c(=O)c2c1,-,0,?,17µM,0
CCOC(=O)c1sc2nc(C3CC3)cc(-c3ccc(F)cc3)c2c1N,0,0,0,0,0
CCOc1ccc(NC(=O)CSc2ncc(S(=O)(=O)c3ccc(F)c(C)c3)c(=O)[nH]2)cc1,0,-,-,?,-
COc1ccccc1NC(=O)c1ccc(-c2ccccc2[N+](=O)[O-])o1,0,?,?,10.7µM,0
COc1ccc(-n2nc(C(=O)NCC(=O)N3CCCCCC3)c3ccccc3c2=O)cc1,-,0,0,5.36µM,0
CCOc1ccc2nc(SCC(=O)N(C)C3CCS(=O)(=O)C3)[nH]c2c1 (stereo unspecified),-,0,0,0,0
Cc1ccc(S(=O)(=O)Nc2cccc(-c3cn4ccsc4n3)c2)cc1,?,0,0,?,0
CC(=O)Nc1ccc(C(=O)OCc2ccccc2Br)cc1,0,?,0,?,0
S=C(Nc1ccc(Nc2ccccc2)cc1)NC1CCCCCC1,0,0,0,0,0
COc1cc(/C=N/NC(=O)c2cc(C)oc2C)ccc1OCc1ccccc1,-,0,0,?,0
